Values without a mark were called inactive. Activity calls are given as the source filed them. Rule as the data show it: active = IC50 below about 3 µM; inactive = the rest.
Assay: luminescent readout interference, potency – biochemical, luminescence, artefact control for SENP inhibitor project, dose response (AID 488920)
Details: luminescence interference counterscreen, spectral interferers

Row | Compound | IC50
1 | Cc1ccnc(Nc2nc(-c3ccccc3)cs2)c1 | 824 nM (active)
2 | CCC(C)n1c(NC(=O)c2ccccc2)c(C#N)c2nc3ccccc3nc21 (centres undefined) | > 5000 nM
3 | CCn1c(O)c(N=Nc2ccc3ccccc3n2)c2ccccc21 | 2910 nM (active)
4 | Cc1ccc(/C=C/c2nc3ccccc3c(=O)[nH]2)cc1 | 403 nM (active)
5 | Cc1ccc(S(=O)(=O)/N=C2\C=C(Nc3cccc(C(=O)O)c3)C(=O)c3ccccc32)c(C)c1 | > 5000 nM
6 | O=C(O)c1ccc(NC2=C/C(=N/S(=O)(=O)c3ccccc3)c3ccccc3C2=O)cc1 | > 5000 nM
7 | O=c1oc2c(O)cccc2cc1-c1nc2ccccc2[nH]1 | 606 nM (active)
8 | Cc1ccc(C(=O)NNc2cc(N3CCCC3)nc(N3CCCC3)n2)cc1 | > 5000 nM
9 | Cc1ccc(NC2=C/C(=N/S(=O)(=O)c3cccs3)c3ccccc3C2=O)cc1 | > 5000 nM
10 | Cc1nc(Nc2ccc(C(=O)O)cc2)sc1-c1ccccc1 | 325 nM (active)
11 | Oc1[nH]c2ccccc2c1N=Nc1ccc(F)cc1 | 888 nM (active)
12 | Cc1cc(C)nc(Nc2nc(-c3ccccc3)cs2)n1 | 865 nM (active)
13 | CCN(CC)c1ccc(/C=N/NC(=O)c2ccoc2C)c(O)c1 | 2530 nM (active)
14 | O=C1/C(=C/c2ccc([N+](=O)[O-])cc2)CCc2ccccc21 | 884 nM (active)
15 | CCCCn1c(NC(=O)c2ccccc2Cl)c(C#N)c2nc3ccccc3nc21 | > 5000 nM
16 | Cn1c(-c2ccccc2)cc2onc(-c3ccccc3)c2c1=O | 607 nM (active)
17 | COc1cc(C(=O)c2nccc3cc(OC)c(OC)cc23)c([N+](=O)[O-])cc1OC | > 5000 nM
18 | COc1cc([N+](=O)[O-])ccc1N/C=C/C(=O)c1cccs1 | 458 nM (active)
19 | COc1ccc(C(=O)c2nccc3cc(OC)c(OC)cc23)cc1OC | > 5000 nM
20 | C/C(=N\OC(=O)c1ccc(Br)cc1)c1ccccn1 | 548 nM (active)
21 | O=C(O)c1ccc2cc(-c3ccccc3)[nH]c2c1 | 471 nM (active)
22 | O=C1c2ccccc2-c2nnc(-c3ccc(F)cc3)cc21 | 1180 nM (active)
23 | O=c1[nH]c(Nc2ccccc2)cc2ccccc12 | > 5000 nM
24 | CCOc1ccc(/C=C2\CCc3ccccc3C2=O)cc1 | 782 nM (active)

Source: PubChem BioAssay AID488920 (Sanford-Burnham Center for Chemical Genomics, 2010)
